What was measured:
[1] = target: Serine/threonine-protein kinase MARK2 (Homo sapiens) (UniProt Q7KZI7); details: at 1 µM
[2] = target: PAS domain-containing serine/threonine-protein kinase (Homo sapiens) (UniProt Q96RG2); details: at 0.1 µM
[3] = target: PAS domain-containing serine/threonine-protein kinase (Homo sapiens) (UniProt Q96RG2); details: at 1 µM
[4] = target: Phosphorylase b kinase gamma catalytic chain, skeletal muscle/heart isoform (Homo sapiens) (UniProt Q16816); details: at 0.1 µM
Chain of Phosphorylase b kinase gamma catalytic chain, skeletal muscle/heart isoform (Homo sapiens) (Q16816 whole entry, looked up, canonical isoform): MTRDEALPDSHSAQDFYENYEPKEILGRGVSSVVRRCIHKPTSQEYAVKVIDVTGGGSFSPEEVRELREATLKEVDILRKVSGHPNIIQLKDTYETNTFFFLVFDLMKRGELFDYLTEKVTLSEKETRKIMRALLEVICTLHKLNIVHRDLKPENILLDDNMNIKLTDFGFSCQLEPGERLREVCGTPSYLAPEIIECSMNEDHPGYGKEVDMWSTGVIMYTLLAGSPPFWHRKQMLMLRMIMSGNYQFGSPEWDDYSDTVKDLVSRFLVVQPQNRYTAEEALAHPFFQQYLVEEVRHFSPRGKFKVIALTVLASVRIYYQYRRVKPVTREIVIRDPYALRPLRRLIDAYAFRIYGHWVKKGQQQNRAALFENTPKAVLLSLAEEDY

[5] = target: Phosphorylase b kinase gamma catalytic chain, skeletal muscle/heart isoform (Homo sapiens) (UniProt Q16816); details: at 1 µM
[6] = target: T1, Phosphorylase b kinase gamma catalytic chain, liver/testis isoform (Homo sapiens) (UniProt P15735); details: at 0.1 µM
T1 sequence (whole entry): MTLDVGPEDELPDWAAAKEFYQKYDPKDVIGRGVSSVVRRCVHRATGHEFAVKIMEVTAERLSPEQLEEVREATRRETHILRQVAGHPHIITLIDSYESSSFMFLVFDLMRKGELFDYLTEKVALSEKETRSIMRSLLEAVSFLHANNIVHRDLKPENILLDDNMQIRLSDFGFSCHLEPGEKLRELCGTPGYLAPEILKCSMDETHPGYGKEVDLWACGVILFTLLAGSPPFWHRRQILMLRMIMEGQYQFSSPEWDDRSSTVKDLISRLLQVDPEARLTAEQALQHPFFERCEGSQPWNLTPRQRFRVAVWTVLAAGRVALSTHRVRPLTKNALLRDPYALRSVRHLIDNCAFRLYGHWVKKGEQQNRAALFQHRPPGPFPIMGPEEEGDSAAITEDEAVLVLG

[7] = target: T1, Phosphorylase b kinase gamma catalytic chain, liver/testis isoform (Homo sapiens); details: at 1 µM
[8] = target: Serine/threonine-protein kinase pim-1 (Homo sapiens) (UniProt P11309); details: at 0.1 µM
Chain of Serine/threonine-protein kinase pim-1 (Homo sapiens) (P11309 whole entry, looked up): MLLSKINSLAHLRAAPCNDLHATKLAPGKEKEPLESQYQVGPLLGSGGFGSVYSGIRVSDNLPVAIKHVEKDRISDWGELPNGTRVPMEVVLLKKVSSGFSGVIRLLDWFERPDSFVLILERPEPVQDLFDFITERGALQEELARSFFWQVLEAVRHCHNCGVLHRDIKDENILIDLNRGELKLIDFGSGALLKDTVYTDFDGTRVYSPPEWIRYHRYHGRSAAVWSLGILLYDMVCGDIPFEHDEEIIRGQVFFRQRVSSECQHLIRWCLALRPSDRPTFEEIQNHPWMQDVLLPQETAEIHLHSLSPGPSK

[9] = target: Serine/threonine-protein kinase pim-1 (Homo sapiens) (UniProt P11309); details: at 1 µM
[10] = target: Serine/threonine-protein kinase pim-2 (Homo sapiens) (UniProt Q9P1W9); details: at 0.1 µM
Chain of Serine/threonine-protein kinase pim-2 (Homo sapiens) (Q9P1W9 whole entry, looked up): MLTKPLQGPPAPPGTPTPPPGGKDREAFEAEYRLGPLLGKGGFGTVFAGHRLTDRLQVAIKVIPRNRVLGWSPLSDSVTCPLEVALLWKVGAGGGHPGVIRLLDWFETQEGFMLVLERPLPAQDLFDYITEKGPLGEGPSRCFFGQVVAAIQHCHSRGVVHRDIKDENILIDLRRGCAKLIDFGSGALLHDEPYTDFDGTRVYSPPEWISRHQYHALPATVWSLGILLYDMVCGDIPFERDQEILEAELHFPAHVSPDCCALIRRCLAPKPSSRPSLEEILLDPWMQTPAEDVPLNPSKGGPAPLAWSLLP

[11] = target: Serine/threonine-protein kinase pim-2 (Homo sapiens) (UniProt Q9P1W9); details: at 1 µM
[12] = target: Serine/threonine-protein kinase pim-3 (Homo sapiens) (UniProt Q86V86); details: at 0.1 µM
[13] = target: Serine/threonine-protein kinase pim-3 (Homo sapiens) (UniProt Q86V86); details: at 1 µM
[14] = target: T2, MAP kinase-activated protein kinase 5 (Homo sapiens) (UniProt Q8IW41); details: at 0.1 µM
T2 sequence (whole entry): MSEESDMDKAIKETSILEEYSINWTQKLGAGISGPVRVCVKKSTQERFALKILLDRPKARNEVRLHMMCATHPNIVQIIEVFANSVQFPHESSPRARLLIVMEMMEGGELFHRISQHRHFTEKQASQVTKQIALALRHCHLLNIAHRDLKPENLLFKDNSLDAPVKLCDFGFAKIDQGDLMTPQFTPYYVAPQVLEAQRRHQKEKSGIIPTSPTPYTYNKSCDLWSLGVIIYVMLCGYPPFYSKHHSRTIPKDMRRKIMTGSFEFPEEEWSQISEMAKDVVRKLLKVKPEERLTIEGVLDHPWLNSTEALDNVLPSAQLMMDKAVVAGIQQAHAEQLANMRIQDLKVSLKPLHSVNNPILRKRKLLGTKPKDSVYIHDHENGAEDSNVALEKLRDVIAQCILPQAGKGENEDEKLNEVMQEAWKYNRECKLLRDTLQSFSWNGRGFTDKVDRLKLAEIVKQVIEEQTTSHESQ

[15] = target: T2, MAP kinase-activated protein kinase 5 (Homo sapiens); details: at 1 µM
[16] = target: Serine/threonine-protein kinase SIK1 (Homo sapiens) (UniProt P57059); details: at 0.1 µM
Chain of Serine/threonine-protein kinase SIK1 (Homo sapiens) (P57059 whole entry): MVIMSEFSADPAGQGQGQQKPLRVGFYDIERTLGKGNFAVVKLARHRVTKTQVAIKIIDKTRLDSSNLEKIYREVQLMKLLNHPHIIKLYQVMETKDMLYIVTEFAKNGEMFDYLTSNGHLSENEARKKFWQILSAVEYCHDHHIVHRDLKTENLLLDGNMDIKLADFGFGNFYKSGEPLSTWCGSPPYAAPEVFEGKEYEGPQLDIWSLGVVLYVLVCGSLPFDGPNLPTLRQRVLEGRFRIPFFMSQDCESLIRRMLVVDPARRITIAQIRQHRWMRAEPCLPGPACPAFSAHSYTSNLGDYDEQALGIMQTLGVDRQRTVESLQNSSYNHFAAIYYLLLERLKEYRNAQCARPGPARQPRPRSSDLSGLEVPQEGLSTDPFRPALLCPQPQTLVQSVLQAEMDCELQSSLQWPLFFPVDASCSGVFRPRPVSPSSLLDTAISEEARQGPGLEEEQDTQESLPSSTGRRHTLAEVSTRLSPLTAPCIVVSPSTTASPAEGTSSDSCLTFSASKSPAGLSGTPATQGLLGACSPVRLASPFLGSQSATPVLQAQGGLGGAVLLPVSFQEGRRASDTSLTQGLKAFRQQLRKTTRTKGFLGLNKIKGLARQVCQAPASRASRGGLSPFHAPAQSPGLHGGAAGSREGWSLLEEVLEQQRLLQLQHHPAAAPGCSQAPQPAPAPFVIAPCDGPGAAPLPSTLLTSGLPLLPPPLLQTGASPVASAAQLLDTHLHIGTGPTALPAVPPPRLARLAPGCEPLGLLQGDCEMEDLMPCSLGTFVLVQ

[17] = target: Serine/threonine-protein kinase SIK1 (Homo sapiens) (UniProt P57059); details: at 1 µM
[18] = target: Serine/threonine-protein kinase SIK2 (Homo sapiens) (UniProt Q9H0K1); details: at 0.1 µM
[19] = target: Serine/threonine-protein kinase SIK2 (Homo sapiens) (UniProt Q9H0K1); details: at 1 µM
[20] = target: T3, Serine/threonine-protein kinase TBK1 (Homo sapiens) (UniProt Q9UHD2); details: at 0.1 µM;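 note: values are the mean TBK1 inhibition, taken from the GSK PKIS screening data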
T3 sequence (whole entry): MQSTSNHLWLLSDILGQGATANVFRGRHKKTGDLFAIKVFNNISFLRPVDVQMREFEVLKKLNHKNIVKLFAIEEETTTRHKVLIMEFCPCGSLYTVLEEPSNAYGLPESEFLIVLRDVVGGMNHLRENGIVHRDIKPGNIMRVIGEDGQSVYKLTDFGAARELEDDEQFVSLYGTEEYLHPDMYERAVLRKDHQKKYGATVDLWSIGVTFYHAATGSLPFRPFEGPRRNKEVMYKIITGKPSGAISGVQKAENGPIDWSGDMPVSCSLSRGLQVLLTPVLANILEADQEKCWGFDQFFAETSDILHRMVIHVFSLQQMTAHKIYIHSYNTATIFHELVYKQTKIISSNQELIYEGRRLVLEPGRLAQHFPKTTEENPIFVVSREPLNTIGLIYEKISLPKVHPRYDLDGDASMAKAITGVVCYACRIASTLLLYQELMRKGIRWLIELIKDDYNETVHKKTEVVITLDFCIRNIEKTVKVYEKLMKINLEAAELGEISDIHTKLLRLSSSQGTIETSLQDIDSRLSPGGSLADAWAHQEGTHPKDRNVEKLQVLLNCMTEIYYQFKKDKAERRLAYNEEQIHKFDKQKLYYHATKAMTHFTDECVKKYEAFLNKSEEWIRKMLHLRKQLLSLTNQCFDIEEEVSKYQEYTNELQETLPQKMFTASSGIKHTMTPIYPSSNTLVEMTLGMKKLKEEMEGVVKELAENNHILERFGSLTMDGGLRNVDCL

Chain of Serine/threonine-protein kinase MARK2 (Homo sapiens) (Q7KZI7 whole entry, the tested form may be a part): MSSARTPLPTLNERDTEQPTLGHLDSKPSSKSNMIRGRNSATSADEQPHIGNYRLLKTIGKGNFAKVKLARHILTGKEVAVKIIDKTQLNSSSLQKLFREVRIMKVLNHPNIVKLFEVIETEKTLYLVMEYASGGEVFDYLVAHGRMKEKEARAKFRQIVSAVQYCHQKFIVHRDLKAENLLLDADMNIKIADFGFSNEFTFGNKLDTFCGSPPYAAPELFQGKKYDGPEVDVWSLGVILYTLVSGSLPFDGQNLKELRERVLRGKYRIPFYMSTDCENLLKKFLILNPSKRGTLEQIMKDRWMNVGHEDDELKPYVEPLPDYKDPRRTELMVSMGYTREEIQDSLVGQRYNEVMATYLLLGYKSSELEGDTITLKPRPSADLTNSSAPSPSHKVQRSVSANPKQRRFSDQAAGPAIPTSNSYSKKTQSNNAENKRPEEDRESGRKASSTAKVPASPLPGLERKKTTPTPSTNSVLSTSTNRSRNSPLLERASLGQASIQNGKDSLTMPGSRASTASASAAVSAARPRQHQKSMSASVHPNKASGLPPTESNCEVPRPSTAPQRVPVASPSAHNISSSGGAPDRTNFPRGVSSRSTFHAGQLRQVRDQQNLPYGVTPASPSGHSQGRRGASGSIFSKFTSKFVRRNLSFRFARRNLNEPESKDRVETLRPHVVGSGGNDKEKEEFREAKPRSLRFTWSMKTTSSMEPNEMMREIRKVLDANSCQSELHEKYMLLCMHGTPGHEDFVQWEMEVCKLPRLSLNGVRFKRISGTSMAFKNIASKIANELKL
Chain of PAS domain-containing serine/threonine-protein kinase (Homo sapiens) (Q96RG2 whole entry, the tested form may be a part, canonical isoform): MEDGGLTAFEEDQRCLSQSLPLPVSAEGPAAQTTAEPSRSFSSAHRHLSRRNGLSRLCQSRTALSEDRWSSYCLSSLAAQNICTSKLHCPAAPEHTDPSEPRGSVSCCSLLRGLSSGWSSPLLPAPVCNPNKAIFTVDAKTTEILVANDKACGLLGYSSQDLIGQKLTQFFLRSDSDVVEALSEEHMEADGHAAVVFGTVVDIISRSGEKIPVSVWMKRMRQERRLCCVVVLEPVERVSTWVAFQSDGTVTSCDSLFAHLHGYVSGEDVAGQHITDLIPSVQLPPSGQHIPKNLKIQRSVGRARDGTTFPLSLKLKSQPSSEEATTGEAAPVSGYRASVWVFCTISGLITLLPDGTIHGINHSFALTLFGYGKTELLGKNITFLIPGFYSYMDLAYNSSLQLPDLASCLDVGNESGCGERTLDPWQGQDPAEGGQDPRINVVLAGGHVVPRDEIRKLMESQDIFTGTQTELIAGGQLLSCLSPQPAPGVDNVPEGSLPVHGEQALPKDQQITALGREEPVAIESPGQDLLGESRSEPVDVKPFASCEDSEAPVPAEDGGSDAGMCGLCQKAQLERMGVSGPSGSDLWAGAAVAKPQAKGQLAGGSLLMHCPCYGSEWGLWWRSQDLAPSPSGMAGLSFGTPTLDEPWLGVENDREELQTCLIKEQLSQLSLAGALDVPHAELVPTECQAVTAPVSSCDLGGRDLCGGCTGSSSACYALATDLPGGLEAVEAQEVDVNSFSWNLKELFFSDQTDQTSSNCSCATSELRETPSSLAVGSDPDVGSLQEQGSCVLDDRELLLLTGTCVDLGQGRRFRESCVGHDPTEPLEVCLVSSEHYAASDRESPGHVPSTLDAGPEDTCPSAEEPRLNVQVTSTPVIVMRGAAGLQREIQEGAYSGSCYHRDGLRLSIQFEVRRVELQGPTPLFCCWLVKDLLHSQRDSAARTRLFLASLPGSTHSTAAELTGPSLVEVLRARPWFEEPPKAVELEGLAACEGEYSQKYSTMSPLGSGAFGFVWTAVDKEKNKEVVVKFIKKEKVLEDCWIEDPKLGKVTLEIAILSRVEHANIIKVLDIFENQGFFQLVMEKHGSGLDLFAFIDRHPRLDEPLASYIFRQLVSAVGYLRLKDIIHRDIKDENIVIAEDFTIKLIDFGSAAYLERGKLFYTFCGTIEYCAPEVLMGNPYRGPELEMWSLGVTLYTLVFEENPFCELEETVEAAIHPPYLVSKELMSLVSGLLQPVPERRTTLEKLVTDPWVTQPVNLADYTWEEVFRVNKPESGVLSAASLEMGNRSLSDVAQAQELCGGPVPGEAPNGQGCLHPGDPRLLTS

| SMILES | inhibition [1] [%] | inhibition [2] [%] | inhibition [3] [%] | inhibition [4] [%] | inhibition [5] [%] | inhibition [6] [%] | inhibition [7] [%] | inhibition [8] [%] | inhibition [9] [%] | inhibition [10] [%] | inhibition [11] [%] | inhibition [12] [%] | inhibition [13] [%] | inhibition [14] [%] | inhibition [15] [%] | inhibition [16] [%] | inhibition [17] [%] | inhibition [18] [%] | inhibition [19] [%] | inhibition [20] [%] |
| --- | --- | --- | --- | --- | --- | --- | --- | --- | --- | --- | --- | --- | --- | --- | --- | --- | --- | --- | --- | --- |
| COc1ccc2ncnc(Nc3ccc(OCc4ccccc4)cc3)c2c1 | 0.4 | -0.03 | 2.46 | 4.44 | 4.51 | 1.92 | 2.81 | 0.17 | 0.4 | -0.18 | 0.96 | 0.32 | 0.59 | 0.99 | 1.13 | 1.08 | 5.56 | 3.18 | 3.43 | 1.67 |
| COc1cccc(-n2ncc3c(N/N=C/c4ccc(S(C)(=O)=O)cc4)ncnc32)c1 | 3.41 | -0.17 | 0.02 | 2.42 | 2.63 | 1.57 | 2.21 | -0.52 | 1.73 | -3.69 | -2.5 | 0.09 | 2.23 | 0.26 | 0.26 | 4.24 | 26 | 19.1 | 29.9 | 8.06 |
| Cc1ccc(Nc2ccnc(Nc3cccc(C(N)=O)c3)n2)cc1O | 3.99 | 0.66 | 0.18 | 1.96 | 10.4 | 4.75 | 6.26 | 0.14 | 1.49 | -4.07 | -3.06 | 0.18 | 1.91 | 1.13 | 1.29 | 29.8 | 80.2 | 13.1 | 53.5 | 2.74 |
| COC(=O)Nc1nc2cc(Oc3ccc(NC(=O)Nc4cccc(Br)c4)cc3)ccc2[nH]1 | 0.27 | 0.17 | 1.67 | 3.04 | 4.55 | 3.62 | 2.45 | -0.51 | 0.21 | -0.42 | -0.13 | -0.57 | 0.5 | 1.32 | 1.31 | 7.8 | 11.9 | -0.32 | 7.96 | -1.34 |
| O=S(=O)(CCOCc1ccc(-c2ccc3ncnc(Nc4ccc(OCc5cccc(F)c5)c(Cl)c4)c3c2)o1)c1ccccc1 | 3.35 | -0.23 | -0.13 | 1.12 | 5.02 | 1.75 | -0.77 | 1.1 | 2.1 | 0.88 | 2.24 | 0.82 | 2.26 | 0.61 | 0.15 | 3.79 | 5.54 | 0.88 | 1.15 | 0.12 |
| NS(=O)(=O)c1cccc(Nc2cc(-c3ccc(F)cc3)n[nH]2)c1 | 9.04 | 0.67 | 2.88 | 2.8 | 14.5 | 4.37 | 8.84 | 1.38 | 1.68 | 0.15 | 1.85 | 2.44 | 5.79 | 1.15 | 2.81 | 7.9 | 33.8 | 11.7 | 37.9 | 2.64 |
| COC(=O)c1ccc2c(c1)C(=Cc1cc(Br)c(O)c(Br)c1)C(=O)N2 | 4.91 | -1.3 | -0.51 | 0.67 | 7.49 | 4.41 | 3.92 | 8.81 | 50.9 | 10.7 | 53.2 | 18.4 | 64.3 | 0.85 | 2.43 | 8.54 | 14.4 | 3.66 | 9.93 | 1.23 |
| COc1cc2ncn(-c3cc(OCc4ccccc4S(C)(=O)=O)c(C#N)s3)c2cc1OC | 70.7 | 0.91 | 0.31 | 45.2 | 76.5 | 4.94 | 10.9 | 0.71 | 0.97 | 0.9 | 1.39 | -0.4 | -0.82 | 0.7 | -0.19 | 16.1 | 61 | 21.9 | 69.4 | 64.9 |
| CCS(=O)(=O)c1ccc(OC)c(Nc2ncc(-c3cccc(OC)c3)o2)c1 | 1.4 | 0.21 | -1.97 | 1.03 | 18.3 | 2.69 | -0.05 | 1.53 | 2.93 | 0.07 | 0.96 | -0.8 | -0.55 | 0.94 | -0.22 | 6.26 | 28.6 | 8.33 | 31.2 | 0.69 |
| CN(C)c1cc2c(Nc3ccc4c(cnn4Cc4ccccc4)c3)ncnc2cn1 | 0.46 | 0.31 | -1.1 | 2.72 | 4.62 | 3.31 | 1.97 | -0.22 | 1.78 | -0.29 | 0.31 | -0.8 | 0.43 | 0.61 | 0.28 | 3.9 | 4.59 | 2.41 | 4.92 | 1.07 |
| [O-][S+]1CCN(Cc2ccc(-c3ccc4ncnc(Nc5ccc(OCc6ccccc6)c(Cl)c5)c4c3)o2)CC1 | 2.27 | 0.68 | -0.53 | 3.63 | 3.41 | 2.31 | -0.04 | 0.56 | 1.25 | 0.46 | 0.25 | 0.7 | 1.32 | 0.67 | 0.37 | 0.43 | 7.59 | 1.44 | 5.75 | 0.91 |
| COc1cccc(-n2ncc3c(N/N=C/c4ccc(C)cc4)ncnc32)c1 | 6.23 | -0.93 | 0.57 | 2.43 | 10 | 5.73 | 5.98 | 1.21 | 3.51 | -0.44 | 0.75 | 2.2 | 8.3 | 1.88 | 2.22 | 7.95 | 12.6 | 8.99 | 14.7 | 2.64 |
| Nc1nccc(-c2c(-c3ccc(F)cc3)nn3cc(C(F)(F)F)ccc23)n1 | -0.77 | 0.89 | 0.42 | 3.63 | 3.94 | 0.86 | 0.54 | 0.21 | -0.89 | -0.09 | 0.77 | 0.74 | 0.92 | 0.34 | 0.16 | -0.43 | 1.61 | -1.04 | -1.57 | -2.75 |

From ChEMBL document CHEMBL1961873, “Compounds: GSK PKIS; Assays: Nanosyn kinase panel” (2012)
